High-throughput results from PubChem.
Only some compounds are listed: those with a hit (about 1.5% of all), similar ones and a draw of the others.
GLD-1 TGE inh – GLD-1-TGE RNA interaction inhibition (C. elegans); Q17339; purified GLD-1 + fluorescein TGE RNA, fluorescence polarization; inhibition, % at 5.96 µM; 0.44% of 320,000 active;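 active = percent inhibition above a per-plate cutoff, the plate mean of test compounds plus 3 SD, cut at about 30% in these data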;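 note: 0% = DMSO wells with GLD-1 and probe and 100% = wells lacking GLD-1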
Target sequence (Q17339 whole entry, looked up): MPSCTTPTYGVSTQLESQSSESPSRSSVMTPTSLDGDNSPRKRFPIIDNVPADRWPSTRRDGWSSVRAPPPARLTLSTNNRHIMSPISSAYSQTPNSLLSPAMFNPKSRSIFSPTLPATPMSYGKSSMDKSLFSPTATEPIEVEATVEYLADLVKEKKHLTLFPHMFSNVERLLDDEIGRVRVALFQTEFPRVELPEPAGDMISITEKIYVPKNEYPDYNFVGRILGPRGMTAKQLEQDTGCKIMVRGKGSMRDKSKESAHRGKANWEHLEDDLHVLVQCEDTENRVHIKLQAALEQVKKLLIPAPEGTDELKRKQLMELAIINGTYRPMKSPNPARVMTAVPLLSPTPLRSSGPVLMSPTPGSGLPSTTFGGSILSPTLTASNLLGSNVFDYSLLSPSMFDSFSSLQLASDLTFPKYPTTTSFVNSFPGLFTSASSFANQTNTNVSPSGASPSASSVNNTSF
BCLXL inh – inhibitors of human Bcl-xL. GST-Bcl-xL / FITC-Bim BH3 peptide fluorescence polarization. 0.7% of 320,000 active. AID 2129. Q07817. inhibition, % at 10.9 µM;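 active = inhibition above the mean of all tested compounds plus 3 SD, cutoff set per campaign, cut at about 30% in these data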;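 note: 0% = DMSO wells and 100% = unlabeled Bim-BH3 peptide competitor; inhibitors lower millipolarization by displacing the labeled peptide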
MCL1-BIM inh – MCL1-BIM-BH3 interaction inhibition (human); GST-MCL1 / FITC-Bim-BH3 fluorescence polarization; inhibition, % at 10.9 µM; 0.68% of 320,000 active;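 active = inhibition above the mean inhibition of all tested compounds plus 3 SD, set per campaign, cut at about 40% in these data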;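 note: 0% = DMSO wells and 100% = unlabeled Bim-BH3 peptide control; higher means more loss of mP so more displacement of Bim peptide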
MEX-5 binding – C. elegans MEX-5 TCR-2 RNA binding activity. MEX-5/FITC-TCR2 RNA binding, fluorescence polarization; hits give low values. AID 1832. 0.38% of 300,000 active. Q9XUB2. activity score (negative = inhibition of binding), % at 10 µM;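 active = inhibition past about -25% in most replicates, and total fluorescence under double the plate's negative control median, limit read from the data; inconclusive = replicates evenly split on the limit, or fluorescence at least double controls; inactive = too little inhibition in most replicates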;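 note: 0% = DMSO and -100% = 5 µM competing unlabeled TCR2 RNA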
EBV gp42 inh – EBV gp42 inhibition. Fluorescence polarization binding assay, mP read-out. AID 1085. 0.42% of 220,000 active. inhibition, % (tested at 21.74 µM); in the data active = inhibition above about 50%
eLon inh – E. coli protease La inhibition | inhibition, % at 7.94 µM | AID 602123 | P0A9M0 | 0.42% of 360,000 active | purified E. coli Lon protease, fluorescence polarization; in the data active = inhibition above about 13%, passing the limit was not always enough;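 note: 0% = enzyme with probe and DMSO and 100% = no enzyme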
BCLXL inh confirm – counter-screen for MCL1 inhibitors: confirmation of human Bcl-xL inhibitors; inhibition, % at 10.9 µM; GST-Bcl-xL / FITC-Bim BH3 peptide FP binding; shares compounds with MCL1-BIM inh; 54% of 1,700 active;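 active = inhibition above a cutoff equal to the mean inhibition of all tested compounds plus 3 SD, cut at about 30% in these data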;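 note: 0% = DMSO wells and 100% = unlabeled Bim BH3 control peptide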
MCL1 BIM confirm – MCL1-BIM-BH3 interaction inhibition, confirmation; shares compounds with MCL1-BIM inh; GST-MCL1 / FITC-Bim-BH3 fluorescence polarization; inhibition, % at 10.9 µM; 61% of 1,700 active;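 active = inhibition above the average of all tested compounds plus 3 SD, cut at about 40% in these data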;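 note: 0% = DMSO wells and 100% = unlabeled Bim-BH3 control peptide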
GLD-1 TGE cf – GLD-1 TGE RNA interaction inhibition, confirmation | shares compounds with GLD-1 TGE inh | GLD-1/FL-TGE RNA fluorescence polarization, biochemical | inhibition, % at 5.96 µM | 10% of 550 active | AID 2459;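 active = average inhibition across triplicates above the hit cutoff set in the primary screen, cut at about 32% in these data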;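 note: 0% = GLD-1 with RNA probe and DMSO and 100% = wells lacking GLD-1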
E coli Lon conf – E. coli Lon inhibition confirmation | 31% of 1,400 active | purified E. coli Lon, fluorescence polarization | shares compounds with eLon inh | inhibition, % at 7.94 µM; in the data active = inhibition above about 16%;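 note: 0% = enzyme with probe and DMSO and 100% = no enzyme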
Active calls of the source: *; ? = inconclusive; . = not tested or not shown; + = active, no number.

SMILES	GLD-1 TGE inh	BCLXL inh	MCL1-BIM inh	MEX-5 binding	EBV gp42 inh	eLon inh	BCLXL inh confirm	MCL1 BIM confirm	E coli Lon conf	others
O=C(Nc1ccc2c(c1)OCO2)c1c(F)c(F)c(F)c(F)c1F	4	8	4	.	-5	-7	.	.	.
CCN(CC)C(=O)CSc1nnc2nnc3cc(OC)ccc3n12	120*	138*	148*	-77*	124*	132*	124*	159*	118*
COC(=O)c1c(=O)n(O)c2ccc(OC)cc2[n+]1[O-]	146*	169*	198*	-30*	98*	142*	138*	178*	88*
CCCOc1ccc(C2C3=C(CCCC3=O)N(CC(=O)O)C3=C2C(=O)CCC3)cc1OCC	33*	81*	101*	2	.	10	-4	-10	.	GLD-1 TGE cf=1
O=C1C(Cl)=C(N2CCN(Cc3ccccc3)CC2)C(=O)N1Cc1ccccc1	34*	57*	56*	-4	-3	36*	7	4	0	GLD-1 TGE cf=7
CCOC(=O)CC(=O)CSc1nc(-c2cccnc2)cc(C)c1C#N	36*	61*	62*	-1	8	-11	8	-1	.	GLD-1 TGE cf=3
COC(=O)c1c(NC(=O)CSc2ncn[nH]2)sc(C)c1C	32*	56*	71*	-1	.	-16	1	6	.	GLD-1 TGE cf=-9
CC(C)C1Cc2c(sc(NC(=S)NC(=O)c3ccccc3)c2C#N)CO1 (stereo not given)	-2	2	0	-2	3	-9	.	.	.
COc1ccccc1N1C(=O)c2cccc3c(N(C)CCO)ccc(c23)C1=O	172*	183*	+	4	.	176*	128*	152*	76*
COc1cccc(-c2nc(-c3ccccn3)no2)c1OC	-4	6	0	-2	-3	4	.	.	.
COC(=O)CCCC1=CC2=C(c3ccccc3)C(=O)C(C)(OC(=O)C3CCCC3)C(=O)C2=CN1Cc1ccco1 (stereo not given)	11	14	10	-5	25	-2	.	.	.
Cc1oc2c(O)c(O)ccc2c(=O)c1-c1ccc(Cl)cc1	1	25	43*	-1	.	16*	58*	81*	13
CCOc1ccc(N2CC(C(=O)NCc3ccc4c(c3)OCO4)CC2=O)cc1 (stereo not given)	1	-3	-3	1	.	8	.	.	.
CC(=O)c1c2c3c(c(Br)ccc3n(C)c1=O)C(=O)c1ccccc1-2	57*	67*	64*	-4	.	50*	42*	43*	21*
COc1ccc2c3c(cccc13)C(=O)N(O)C2=O	28	69*	69*	-1	75*	38*	67*	77*	87*
COc1ccccc1NC(=S)NNC(=O)c1cc(C)nn1C	-1	8	6	-16	-17	-7	.	.	.
COc1cc2ccnc(Cc3cccc(OC)c3OC)c2cc1OC	4	7	1	5	-11	-1	.	.	.
CCOC(=O)c1c(C)nn(-c2ccc(NC(=O)c3c(C)noc3C)cc2)c1C	4	1	35	-6	.	5	.	.	.
c1coc(-c2cc(C3CCNCC3)[nH]n2)c1	9	2	6	1	-17	0	.	.	.
Cc1cc(=O)oc2cc(NC(=O)c3ccccc3Cl)ccc12	14	29	25	-3	.	-14	.	.	.
N#Cc1cccc(NC(=O)CSc2ccc3c4c(cccc24)C(=O)c2ccccc2-3)c1	61*	73*	75*	1	107*	22*	185*	183*	94*
CC(=O)c1c(O)cc(O)c(C(C)=O)c1O	23	22	21	-7	-23	-1	.	.	.
CCOc1ccc(C2C=C(c3ccc(C)cc3)Nc3nnnn32)cc1 (stereo not given)	33*	59*	50*	1	-15	24*	39*	57*	-2
Cc1cc(=O)oc2c(CN3CCC(C)CC3)c(O)c(Cl)cc12	119*	105*	142*	-40*	72*	25*	80*	113*	39*
Cc1cc(C(=O)CSc2nnc(-c3cccs3)o2)c(C)n1-c1ccccc1	2	1	-5	2	-27	-3	.	.	.
SMILES	GLD-1 TGE inh	BCLXL inh	MCL1-BIM inh	MEX-5 binding	EBV gp42 inh	eLon inh	BCLXL inh confirm	MCL1 BIM confirm	E coli Lon conf	others
Cn1cnc(S(=O)(=O)Nc2ccccc2N2CCOCC2)c1	2	-1	1	0	6	5	.	.	.
COc1ccc(C(=O)c2ccsc2N)cc1	66*	105*	108*	0	.	90*	14	18	6
Cc1ccc(NC(=O)c2oc3ccccc3c2NC(=O)C2CCCO2)cc1C (stereo not given)	-8	0	3	1	-7	0	.	.	.
CC1=NN2C(=N)/C(=C\c3ccc(SCc4ccccc4)o3)C(=O)N=C2S1	-2	-5	5	-20	5	-27	.	.	.
Nc1c(C(=O)NC2CC2)c2nc3ccccc3nc2n1-c1ccc2c(c1)OCO2	27	42*	61*	-7	29	19*	35*	42*	31*
COc1[nH]c(/N=C/c2ccccc2)c(C#N)c1C#N	159*	160*	194*	-59*	39	149*	50*	40*	8
O=[n+]1c2c(n([O-])c3cc(F)c(N4CCCC4)cc31)CCCC2	145*	181*	+	?	101*	114*	173*	+	111*
Cc1cc(NC(=O)COC(=O)CCS(=O)(=O)c2ccc(Cl)cc2)no1	9	8	7	0	.	11	.	.	.
COc1ccc2ccccc2c1/C=N/NC(=O)c1sc(N)c(C#N)c1C	-13	-8	-19	1	-12	-33	.	.	.
CCCCC1OC23CCCCC2C(C#N)(C#N)C1(C#N)C(=N)O3 (stereo not given)	83*	103*	127*	-8	-9	26*	7	3	4
Cc1cccc(C(=O)NNC(=O)c2ccc(S(=O)(=O)N3CCOCC3)cc2)c1	-2	6	3	-2	.	-4	.	.	.
